Source: the supplement of paper PMC3334620
Whole data set: some 33,000 sequences, median “E-score (-0.5 to 0.5)” near -0.043, cut for the highest 2% near 0.37. For the sample, the highest values were picked, then their nearest neighbours and some sequences at random.

Biological target: T1, Upc2 (UniProt Q12151)
T1 sequence: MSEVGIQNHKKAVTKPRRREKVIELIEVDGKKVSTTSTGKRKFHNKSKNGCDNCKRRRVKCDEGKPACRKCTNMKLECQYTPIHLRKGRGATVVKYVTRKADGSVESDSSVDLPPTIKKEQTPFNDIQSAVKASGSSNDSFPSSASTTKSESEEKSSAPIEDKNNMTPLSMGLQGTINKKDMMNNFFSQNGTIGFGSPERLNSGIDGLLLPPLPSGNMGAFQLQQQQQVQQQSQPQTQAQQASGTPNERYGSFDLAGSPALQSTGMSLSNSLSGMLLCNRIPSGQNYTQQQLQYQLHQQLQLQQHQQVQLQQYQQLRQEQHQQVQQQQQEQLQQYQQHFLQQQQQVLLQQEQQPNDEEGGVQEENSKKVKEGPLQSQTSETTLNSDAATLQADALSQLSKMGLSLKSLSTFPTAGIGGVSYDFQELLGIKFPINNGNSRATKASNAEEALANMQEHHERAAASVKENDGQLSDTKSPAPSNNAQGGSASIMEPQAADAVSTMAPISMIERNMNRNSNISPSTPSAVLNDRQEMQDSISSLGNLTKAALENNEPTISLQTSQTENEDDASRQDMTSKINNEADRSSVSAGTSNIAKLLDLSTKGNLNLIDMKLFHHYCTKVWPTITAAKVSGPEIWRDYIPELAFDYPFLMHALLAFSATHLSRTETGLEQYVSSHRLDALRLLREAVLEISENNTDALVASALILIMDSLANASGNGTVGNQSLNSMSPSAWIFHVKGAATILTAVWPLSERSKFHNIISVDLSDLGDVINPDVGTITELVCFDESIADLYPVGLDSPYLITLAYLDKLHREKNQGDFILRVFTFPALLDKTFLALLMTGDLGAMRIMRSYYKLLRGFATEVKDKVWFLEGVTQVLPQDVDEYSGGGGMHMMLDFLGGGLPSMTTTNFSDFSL
Experiment: PBM E-score (8-mer binding enrichment) (E-score (-0.5 to 0.5)); higher = stronger / more preferred TF binding
Conditions: protein concentration: 200 nM; construct: GST-full length
In short: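 Yeast transcription factors carrying a GST tag, as full-length proteins or DNA-binding domains, were produced by PURExpress in vitro transcription/translation. About 100-200 nM protein was applied to universal all-10-mer Agilent arrays, double-stranded by primer extension on fresh or once-stripped slides. Bound protein was detected with fluorescent anti-GST, and scans were normalised with masliner. The Universal PBM Analysis Suite gave each ungapped eight-base word, pooled with its reverse complement, an E-score, a modified Wilcoxon-Mann-Whitney statistic.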

Sequence | PBM E-score
AATGTACG | 0.36
GAGTATAC | 0.315
ACACGAAA | 0.197
AAAGGCTA | -0.173
CGTATATA | 0.458
CCCATACA | -0.22
CTCGCTGA | -0.136
ATCGTTCG | 0.384
GGATTGTA | 0.107
CCACGAGA | -0.277
AACCGTAC | 0.311
CGCTCGGA | 0.163
AAAATGGC | -0.0658
TCGTAAAA | 0.481
CAAACGAG | 0.484
AGTACCAC | -0.0837
GTTAACGA | 0.442
AAACGATT | 0.449
CATGTACG | 0.409
ATAGTATC | 0.0546
AACGTTGA | 0.0964
ATTTTGCA | -0.0911
AAACGAGA | 0.469
ATTCGATA | 0.0034
GTGTTCAA | -0.00045

Sequence | PBM E-score
AGTGAGAG | -0.279
AACACTGA | 0.0163
TCCGTAGA | -0.0263
GACGAGCA | 0.00509
CCTTACTA | 0.029
CTGTACAG | 0.158
ATAGGCGG | -0.0532
GAGTACGA | 0.375
CGTAAACG | 0.473
ATACGTAA | 0.334
CTGCAGAC | -0.0383
ACCGAGAT | 0.126
AGTCGTGC | -0.127
TTACTGAA | 0.182
AGAAACGG | 0.217
CACGATCA | -0.0545
TACGATGA | 0.433
CTATCGTA | 0.43
GATCGTCC | -0.151
CATCGTCG | 0.106
CCGAGCCA | -0.0165
CTTGTACA | -0.0692
GATAGAAA | 0.0471
CTACCGTA | 0.301
GGCACACA | -0.136

Sequence | PBM E-score
CGTTCATC | 0.353
CGACCGTC | -0.0557
ACGAGCTA | 0.394
AGTGTACC | -0.0597
AGGAGCCG | -0.224
CGCGTATC | 0.253
CCGAACGC | 0.0534
GACTGATC | -0.118
GTAATGAC | 0.109
TACGAGAA | 0.447
GAGTGAGA | -0.214
CCAATCGG | -0.174
ATCGTAAA | 0.448
ACGTTTAG | 0.397
GCTCGTCA | 0.0569
CAACGACC | 0.221
CGTCTATA | 0.0202
CTTACGAA | 0.399
AGACGGCA | -0.162
ACGAAACC | 0.267
GACGTTCA | 0.0943
ACTGTACC | -0.077
CTTCGATC | 0.0841
GGGTACCA | -0.275
TCGTAGCA | 0.39

Sequence | PBM E-score
AATCGTAC | 0.43
CTTTAAAG | -0.114
GTCGGTTA | 0.337
TAATTACA | -0.0323
CTCGCATA | 0.363
GCTCATCA | -0.195
TTACGAAA | 0.41
CCACAGCG | -0.302
ATCTACGA | 0.313
CCACGAGC | -0.0694
CTGTACCA | -0.134
TAAGTAAA | -0.00508
AAACGATC | 0.447
TGTTTAAA | 0.0234
CGTAAAAG | 0.405
CGTACCCC | 0.391
CCAGTACA | -0.157
CATCGTAC | 0.454
AACTCGTA | 0.455
CTACAAGA | -0.194
ATTACGTG | -0.118
ACGAGCGT | 0.386
CGTATACA | 0.474
ACACTGTA | 0.106
CAGGACGG | -0.164

Sequence | PBM E-score
ACATCGTG | -0.0454
GAGGTAGA | -0.0305
CTCTCTTC | -0.29
GAACGAGA | 0.457
ACGTACAC | 0.297
GCGTAACA | 0.118
CAATGGCG | -0.141
AAAAAACG | 0.186
ATTCCATC | 0.0445
AGACCGTA | 0.287
GCCGTAAC | 0.225
CCGTATAG | 0.485
CCTTTACA | -0.0853
AAGGCACC | -0.24
AATGCAGA | -0.0923
CACTTAAG | -0.0164
ACCTCGTG | 0.2
AATAACGT | 0.133
TCACGAAA | -0.0654
GTATATAC | 0.395
CGTACGGC | 0.381
ATGATCTA | -0.00479
AAATGGCG | -0.0033
ACGTAACA | -0.0115
ACCTCAGT | -0.0386

Sequence | PBM E-score
GCGTATCA | 0.182
ACTTACGG | 0.194
ATTTCTAA | -0.105
CTAGCTTC | -0.105
GGTGTGGA | 0.00988
AGTACAAA | -0.013
GACGTAGA | 0.054
CGTATGAA | 0.405
ATATCGTC | 0.0922
CCCGTAGG | -0.0508
CCGAGTGA | 0.102
AGATATGC | -0.186
AGTCGTAG | 0.291
GCAAACAC | -0.00637
GACTCGTA | 0.436
GCCTGCCA | -0.317
GCACGACC | -0.2
AGCGAGCG | 0.281
AATACGGC | 0.291
GAGGGGAC | -0.152
ACGTTTCA | 0.116
CAGTTGAG | -0.255
CAGGACTC | -0.0969
CACGAGCG | 0.17
AGTTGTTC | 0.127

Sequence | PBM E-score
AGTCGTTC | 0.41
AACGTATG | 0.239
ACGAGCCG | 0.371
CAGTGCTA | -0.0362
CATTGGTA | -0.184
ATGTACGG | 0.373
CTCTGTCC | -0.116
CATGGGGC | -0.34
ACACCGAG | -0.024
GCACAAAC | 0
ACGATACT | 0.313
GCCGTTTA | 0.465
GTTCGTCA | -0.0278
CCCAAGCG | -0.031
GCAATCTA | -0.0928
GGGTCGTA | 0.42
AGACCCCA | -0.148
AACCTGTA | 0.118
AGCTATAC | 0.309
GACGATGC | -0.0158
CCGTTCAC | 0.291
GTACGAAC | 0.467
CGGCATAG | -0.0559
